From PubChem BioAssay
TRPML1 agonist – agonists of human TRPML1 channel; TRPML1-expressing cells, Ca2+ dye fluorescence, FDSS; activation, % (concentration not given with the values); hit rate 0.12% among 410,000; in the data active means activation above about 50%; inconclusive means mostly about 30% to 49%; further: 0% is about no effect
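Tet-induced TRPML1-DL cells, 1,500 per well, cultured overnight, were loaded with a no-wash Ca2+ dye for 45–90 min. Calcium fluorescence was recorded on the FDSS for 110 s after compound addition, before the EC80 agonist (4 uM 54-4) was added.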
USP1-UAF1 inh – blocks the human USP1/UAF1 deubiquitinase complex. hit rate 0.23% among 390,000. Potency, µM (highest dose often 57.1 µM), for the others: at the top dose activity change, negative = inhibition, hits mostly inhibitors. recombinant USP1/UAF1, Ub-Rhodamine cleavage fluorescence; active means well fitted inhibition curve with a large enough effect; inconclusive means small, poorly fitted or top-dose-only effect; inactive means no such curve, though single readings can be large or run the other way; further: potency means the concentration at half of the fitted maximal effect; on the % scale 0 is the no-effect control and ±100 the full control effect; nearly all actives have a fitted effect of over 60% in size
Target sequence (O94782 whole entry, looked up): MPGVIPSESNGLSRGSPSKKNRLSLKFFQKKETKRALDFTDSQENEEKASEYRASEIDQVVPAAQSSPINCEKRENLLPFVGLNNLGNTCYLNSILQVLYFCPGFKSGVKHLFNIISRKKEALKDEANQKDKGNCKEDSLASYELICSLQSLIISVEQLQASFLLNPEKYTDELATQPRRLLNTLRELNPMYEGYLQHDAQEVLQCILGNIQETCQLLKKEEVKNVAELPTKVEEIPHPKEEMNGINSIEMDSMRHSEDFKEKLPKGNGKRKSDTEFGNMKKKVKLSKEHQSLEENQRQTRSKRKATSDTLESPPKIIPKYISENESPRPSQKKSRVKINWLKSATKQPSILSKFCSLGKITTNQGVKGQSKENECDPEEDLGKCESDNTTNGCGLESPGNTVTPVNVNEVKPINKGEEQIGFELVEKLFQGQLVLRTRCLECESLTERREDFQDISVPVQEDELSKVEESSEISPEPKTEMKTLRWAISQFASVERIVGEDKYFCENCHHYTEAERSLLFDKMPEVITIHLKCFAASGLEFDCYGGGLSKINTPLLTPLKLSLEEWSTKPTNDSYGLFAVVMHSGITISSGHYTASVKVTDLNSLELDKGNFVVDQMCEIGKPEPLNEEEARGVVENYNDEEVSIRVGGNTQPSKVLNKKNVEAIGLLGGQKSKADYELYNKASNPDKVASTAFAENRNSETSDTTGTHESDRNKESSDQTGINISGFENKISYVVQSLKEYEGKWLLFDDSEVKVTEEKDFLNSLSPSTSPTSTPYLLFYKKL
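In this screen, compounds sit with the deubiquitinase complex (1nM) for 15 min at room temperature before Ub-Rho is added at 150nM final. Fluorescence rise is then followed for 6 reads every 60 seconds.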
TRPV1 ag – human TRPV1 agonism; Q8NER1; TRPV1-expressing cells, Fluo-8 calcium influx, agonist mode; activation, % at 8.33 µM; hit rate 0.19% among 320,000; AID 540275; in the data active means activation above about 80%; inconclusive means between about 30% and that limit; further: 0% is about no effect
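Cells expressing TRPV1 were dye-loaded with Fluo-8 and read kinetically: 10 s baseline, 3 min after compound (agonist portion), then 2 min after EC20 capsaicin (allosteric enhancer portion). Calcium-bound dye fluorescence at 480/520 nm.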
TRPML1 inh – blocks the human TRPML1 channel. AID 624415. hit rate 0.02% among 390,000. TRPML1-inducible cells, Ca2+ dye fluorescence, FDSS; active compounds read low; inhibition of EC80 agonist-evoked calcium signal. activity change, negative = inhibition, % (no concentration beside the values); in the data active means activity change below about -50%; inconclusive means between about -30% and that limit;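 further: stimulus is agonist 54-4 at its EC80 concentration; on the % scale 0 is the no-effect control and ±100 the full control effect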
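TRPML1-DL cells, Tet-induced overnight (~16 h, 37 °C) at 1,500 cells/well, were loaded with Ca8 no-wash dye plus quencher for 45-90 min at room temperature. Compounds were pinned during FDSS kinetic reading; agonist 54-4 at EC80 (4 uM final) then added.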
TRPV1 PAM – human TRPV1 potentiation | Q8NER1 | TRPV1-expressing cells, Fluo-8 calcium influx, capsaicin EC20 potentiation | potentiation, % at 8.33 µM | hit rate 0.02% among 320,000; in the data active means potentiation above about 80%; inconclusive means between about 30% and that limit; further: 0% is about no effect
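Cells expressing TRPV1 were dye-loaded with Fluo-8 and read kinetically: 10 s baseline, 3 min after compound (agonist portion), then 2 min after EC20 capsaicin (allosteric enhancer portion). Calcium-bound dye fluorescence at 480/520 nm.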
An asterisk follows results filed as active; ? = inconclusive; / = not tested or not shown. Rows were chosen to be rich in hits. Some 0.4% of all compounds tested hit in one or more screens of this group.

SMILES | TRPML1 agonist | USP1-UAF1 inh | TRPV1 ag | TRPML1 inh | TRPV1 PAM
CCN(CCCNC(=O)c1cn(CC)c2ccc(S(=O)(=O)N(C)C)cc2c1=O)c1cccc(C)c1 | -1 | -19% | 109* | -4 | -3
Cc1ccc(S(=O)(=O)N(CCCO)CC(O)CON=C2c3ccccc3-c3ccccc32)cc1 (stereo not given) | 0 | -21% | 15 | 6 | -12
CN(C)c1ccc(/C=C/c2ccnc3cc(Cl)ccc23)cc1 | 105* | / | / | / | /
COc1cccc2c1NC(C(=O)O)C1CC=CC21 (stereo not given) | -1 | 25µM* | 0 | 8 | -3
CC(=O)N1CCc2c(sc(NC(=O)CSc3ccc(F)cc3)c2-c2nc3ccccc3s2)C1 | 0 | -19% | / | -6 | /
O=C(c1cc(-c2ccc(Cl)cc2Cl)on1)N1CCOCC1 | 1 | -8% | 83* | 19 | -1
CCC(C)Sc1cc(-c2nc3ccc(C)cn3c2NCc2ccccc2)ccc1OC (stereo not given) | 1 | -13% | / | 71 | /
COc1cccc(CCNC(=O)CCc2nnc(-c3cc(C)oc3C)o2)c1 | 2 | -12% | 3 | -9 | 101*
Cc1ccc(S(=O)(=O)Nc2ccc(Br)cc2C(NCC(=O)O)c2ccccc2)cc1 (stereo not given) | 1 | -8% | 0 | 18 | -2
O=C1C(C2=C(O)c3ccccc3C2=O)=Nc2ccccc21 | 1 | 14µM* | 2 | 0 | 1
Cc1ccc2[nH]c(C)c(/C=C/c3cc[n+](C)cc3)c2c1 | 10 | ? | -7 | 7 | 21
CC(=O)Nc1ccc(CN2C(=O)C(C)ON=C2c2ccccc2-c2ccco2)cc1 (stereo not given) | -1 | / | / | / | /
CC(=O)N1CCn2c3c(c4cc(C)ccc42)CCCC31 (stereo not given) | 2 | -4% | 9 | -2 | -4
C/C(N)=C(/C#N)C(=O)COC(=O)CNS(=O)(=O)c1c(F)cccc1F | 1 | -11% | -2 | -17 | -1
CC(C)(C)c1ccc(-n2ncc3c2CCCC3NC(=O)CN2CCOC2=O)cc1 (stereo not given) | 0 | -14% | 7 | 12 | -14
O=C(NCc1ccncc1)C1CCN(S(=O)(=O)c2cc(Cl)ccc2Cl)CC1 | 0 | -17% | ? | -22 | -9
Cn1cccc1/C=N\NC(=O)C1COc2ccccc2O1 (stereo not given) | 85* | -6% | 29 | -7 | -22
Clc1ccccc1N1CCN(c2ncnc3c2c(-c2ccccc2)cn3-c2ccccc2)CC1 | 59* | 2% | / | -3 | /
CSc1nn(Cc2cccc(F)c2)c(N(C(C)=O)C(C)=O)c1S(=O)(=O)c1ccccc1 | 1 | -25% | / | 19 | /
Cc1cc(C)cc(C(=O)Nn2cnnc2)c1 | 0 | -15% | -4 | 4 | 82*
Cc1cc(Cl)ccc1OCC(=O)Nc1ccccc1N1CCOCC1 | 75* | -18% | 3 | -12 | -4
Cc1ccc(Cn2cc(C(=O)c3ccc(C)cc3)c(=O)c3ccc(C)nc32)cc1 | 1 | -21% | / | 7 | /
COc1cc(/C=N\NC(=O)C2COc3ccccc3O2)cc(OC)c1O (stereo not given) | 0 | -21% | 88* | -19 | 2
C/C=C(\C)C(=O)OC(C)(C)[C@@H]1Cc2cc3ccc(=O)oc3cc2O1 | 2 | -11% | 27 | 64 | -18
CCOC(=O)c1ccc(Nc2ncnc3c2cnn3C)cc1 | 0 | ? | 83* | 21 | 2
SMILES | TRPML1 agonist | USP1-UAF1 inh | TRPV1 ag | TRPML1 inh | TRPV1 PAM
COc1cc(/C=C2\SC(=Nc3ccccc3)NC2=O)cc(Cl)c1O | 77* | ? | ? | -18 | -10
CC1=CC(C)(C)N(C(=O)CN2C(=O)c3ccccc3C2=O)c2ccccc21 | 96* | -6% | 25 | -4 | -17
Cc1cc(C(=O)Nc2ccc(Br)cn2)sc1C | 1 | -20% | 83* | 5 | -5
COc1ccc(CNC(=O)COC(=O)/C=C/c2cccc(Br)c2)cc1OC | 1 | -25% | 87* | -4 | ?
CC1(C)NC(=O)N(CC(O)CN(Cc2ccccc2)Cc2ccccc2)C1=O (stereo not given) | -1 | -21% | 83* | 7 | -3
Cc1ccc(-n2nc(C(=O)N3CCOCC3)cc2-c2ccc(Cl)cc2)cc1 | 1 | -10% | 89* | 0 | 1
COc1cc(/C=C(\C#N)c2nc3ccccc3o2)ccc1O | 53* | ? | ? | -3 | -4
Cc1ccc(N2CCN(C(=O)N3CCOCC3)CC2)c(C)c1 | 1 | 1% | 83* | -10 | -8
COc1ccc(C2C(C(C)=O)=C(C)N=c3s/c(=C\c4ccco4)c(=O)n32)c(OC)c1 (stereo not given) | 2 | -18% | 9 | 12 | -11
O=C1c2ccccc2-c2onc3c(N4CCN(C5CCCCC5)CC4)cc(NCCO)c1c23 | 0 | 16µM* | / | -5 | /
Cc1c(C(=O)Nc2ccccc2)cnn1-c1ccccc1 | 0 | -4% | / | -4 | /
CCc1nc(Nc2ccccc2)c2oc3ccccc3c2n1 | 3 | -26% | 84* | 37 | -7
O=C1C=C(O)c2[nH]c(=O)ccc2C1=O | -1 | 25µM* | / | -12 | /
Cc1c(C(=O)Nc2cccc([N+](=O)[O-])c2)cnn1-c1ccccc1 | -1 | -2% | 103* | 5 | -10
CC1CC(C)(C)N(C(=O)CN2CCN(C)CC2)c2ccccc21 (stereo not given) | 1 | 5% | -2 | 24 | 10
COc1cccc(CNC(=S)Nc2cc(C)ccc2C)c1 | 0 | ? | ? | -6 | -17
c1cncc(CNc2ccc3c(c2)OCO3)c1 | 1 | -8% | -1 | 10 | 6
O=C(O/N=C\c1ccc(N2CCCCC2)c([N+](=O)[O-])c1)c1c(F)cccc1F | 0 | -13% | 1 | 23 | -6
COC(=O)c1cc2c(cc1NC(=O)CSCCc1ccccn1)OCO2 | -2 | -10% | 6 | 4 | -24
O=c1cc(-c2ccc(O)cc2)oc2c(O)c(O)c(O)c(O)c12 | / | 10µM* | 0 | / | 1
COc1cccc(-c2ccc(=O)n(CC(=O)NCCN3CCOCC3)n2)c1 | -1 | -13% | -1 | -63* | 21
O=c1c(O)c(-c2cccs2)oc2ccccc12 | 55* | ? | ? | -3 | 0
O=C(CCNC(=O)c1ccco1)Nc1ccc(OC(F)F)c(Cl)c1 | 1 | -13% | -1 | 13 | 20
CCC(C)Sc1ccc(-c2nc3ccc(C)cn3c2NCc2ccccc2)cc1OC (stereo not given) | -1 | -12% | 88* | 67 | 30
